In the library only some 1.4% were active in any assay of this set; here they are far more common.
EPAC2 antagonist = antagonists of human EPAC2 | EPAC2 GEF exchange of Rap1B-BODIPY-GDP, fluorescence | Potency, µM (highest dose often 114 µM), most hits filed as inhibitors | 360,000 compounds, 0.18% hits | AID 720708; further: nearly all actives have a fitted effect of over 45% in size
EPAC2 ag = activates human EPAC2 exchange factor; EPAC2 activation, biochemical qHTS; response scale: 100% = 6.5 mM cAMP response; Potency, µM (doses to about 154 µM), usual class: activators; 360,000 compounds, 0.079% hits; further: nearly all actives have a fitted effect of over 50% in size
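Fluorescence exchange assay: 100 nM EPAC2 with 250 nM RAP1B-BODIPY-GDP and 50 uM GDP; compounds tested as a concentration-titration series (qHTS). Loss of Rap1-bound BODIPY-GDP fluorescence read at 480/540 nm; data normalized to 6.5 mM cAMP.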
EPAC1 ag = agonists of human EPAC1 | O95398 | EPAC1 agonist qHTS, biochemical assay; response scale: 100% = response to 6.5 mM cAMP | Potency, µM (highest dose often 154 µM), hits mostly activators | 360,000 compounds, 0.073% hits | AID 720707; further: nearly all actives have a fitted effect of over 60% in size
Target sequence (O95398 whole entry, looked up): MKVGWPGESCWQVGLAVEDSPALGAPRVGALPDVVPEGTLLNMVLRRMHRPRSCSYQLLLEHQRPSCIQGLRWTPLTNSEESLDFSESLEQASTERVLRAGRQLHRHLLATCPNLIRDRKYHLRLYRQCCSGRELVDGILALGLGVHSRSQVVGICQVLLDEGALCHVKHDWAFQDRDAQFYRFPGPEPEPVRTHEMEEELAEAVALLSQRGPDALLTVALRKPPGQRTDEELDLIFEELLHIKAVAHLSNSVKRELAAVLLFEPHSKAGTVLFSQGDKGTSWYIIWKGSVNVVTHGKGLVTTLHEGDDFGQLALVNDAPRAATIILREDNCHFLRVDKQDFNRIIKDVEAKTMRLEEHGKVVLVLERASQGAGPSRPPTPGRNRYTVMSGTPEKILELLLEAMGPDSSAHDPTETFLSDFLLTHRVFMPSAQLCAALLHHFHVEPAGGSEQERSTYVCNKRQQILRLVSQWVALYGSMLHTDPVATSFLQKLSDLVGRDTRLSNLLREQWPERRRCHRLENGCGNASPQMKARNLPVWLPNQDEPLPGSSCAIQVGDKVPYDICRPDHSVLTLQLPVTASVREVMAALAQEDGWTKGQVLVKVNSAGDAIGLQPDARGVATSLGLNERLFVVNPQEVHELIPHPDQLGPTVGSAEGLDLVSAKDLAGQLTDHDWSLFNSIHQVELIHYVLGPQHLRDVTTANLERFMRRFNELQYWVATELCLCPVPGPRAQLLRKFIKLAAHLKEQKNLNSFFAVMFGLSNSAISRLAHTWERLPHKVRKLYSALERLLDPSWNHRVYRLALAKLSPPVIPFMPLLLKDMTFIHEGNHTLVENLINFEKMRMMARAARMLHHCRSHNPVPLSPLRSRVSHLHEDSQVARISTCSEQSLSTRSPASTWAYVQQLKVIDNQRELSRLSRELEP
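EPAC1 100 nM, Rap1B–BODIPY-GDP 250 nM, unlabeled GDP 50 uM; compound titration; 5 min RT; kinetic read ex480/em540 at 5-min intervals ×30 min; data normalized to 6.5 mM cAMP agonist control.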
EPAC1 antagonist = EPAC1 (human) antagonism. EPAC1 GEF assay, Rap1b-BODIPY-GDP exchange fluorescence. Potency, µM (titrated, usually from 115 µM), usual class: inhibitors. 360,000 compounds, 0.14% hits. AID 720709; further: nearly all actives have a fitted effect of over 50% in size
hERG WT inh = inhibitors of human wildtype KCNH2 potassium channel. Q12809. AID 720551. 340,000 compounds, 0.37% hits. U2OS, BacMam KCNH2, thallium flux FluxOr; hits give low values. activity change, % at 1.84 µM;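 active means maximum activity change below -70%; inconclusive means maximum activity change between -70% and -50%; inactive means maximum activity change above -50%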
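U2OS cells transduced with wild-type KCNH2 virus are loaded with FluxOr dye for 45 min, and thallium flux is measured in kinetic reads before and after stimulation buffer. Rate constants are normalized to DMSO controls.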
KCNH2 3.1 block = KCNH2 3.1 (human) potassium channel inhibition. 340,000 compounds, 0.95% hits. U2OS KCNH2 3.1, thallium flux FluxOr; hits give low values. activity change, % (tested at about 1.8 µM). AID 720553;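 active means maximum activity change below -70%; inconclusive means maximum activity change from -70% to -50%; inactive means maximum activity change above -50%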;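 further: thallium influx rate constant from kinetic fluorescence after stimulation buffer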
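Measured as rate of thallium-driven FluxOr signal in transduced U2OS cells carrying the 3.1 channel, read kinetically for 2 min upon stimulation; values are rate constants scaled to DMSO control wells.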
Of the large screens only hits and unclear results are named; the others gave an inactive call. Unless noted, the call rests on the fitted dose curve; in most records, active means well fitted curve in the direction sought with a large enough effect; inconclusive means small, poorly fitted or top-dose-only effect, or another doubt; inactive means no such curve, though single readings can be large; an effect the other way counts as inactive or inconclusive.

COc1ccc(NC(=O)CN2C(=O)NC(C)(c3ccccc3)C2=O)c(OC)c1 (stereo not given)	none
O=C(CN1CCN(C(=O)CNC(=O)c2ccc(-c3ccccc3)cc2)CC1)Nc1ccccc1Cl	KCNH2 3.1 block -84.4
Cc1ccccc1C(=O)/C(C#N)=N/Nc1c(C)n(C)n(-c2ccccc2)c1=O	EPAC2 antagonist 79µM
OC(CNC1CCCC1)COc1ccc(-c2ccccc2)cc1 (stereo not given)	KCNH2 3.1 block -71.3
O=C(Nc1ccc(Cl)cc1)NN1CC(=O)N(c2cccc(C(F)(F)F)c2)CC1=O	none
Cc1cc2c(C)nc(N/N=C/c3ccc([N+](=O)[O-])cc3)nc2o1	EPAC1 antagonist inconclusive
COc1ccc(Cn2nnnc2C(c2ccc3ncccc3c2)N2CCN(C3CCCCC3)CC2)cc1 (stereo not given)	none
CCN(CC)c1ccc2cc(-c3nc4ccccc4n3C)c(=O)oc2c1	none
COc1ccccc1CNC(=O)CCC(=O)Nc1nnc(C)s1	hERG WT inh -298
CCc1nnc(NS(=O)(=O)c2ccc(NC(=S)NC(=O)/C=C/c3ccccc3)cc2)s1	EPAC1 antagonist inconclusive
CCn1c(-c2nn(-c3ccc(C)cc3)ccc2=O)n[nH]c1=S	none (no result: hERG WT inh)
CN(C)CCNC(=O)/C(=C/c1ccc(-c2ccc(Cl)cc2Cl)o1)NC(=O)c1ccccc1	KCNH2 3.1 block inconclusive
O=C(CC1CC2CCC1C2)N1CCN(S(=O)(=O)c2ccc(F)cc2)CC1 (stereo not given)	hERG WT inh -81
CCCCN(CCCC)CCCNC(=O)C12CN(Cc3ccccc3)CC1C(c1cccc([N+](=O)[O-])c1)=NO2 (stereo not given)	hERG WT inh -75.6, KCNH2 3.1 block -86.7
CC1=C(C)CC2C(C1)C(=O)c1ccc(Br)cc1S2(=O)=O (stereo not given)	EPAC2 antagonist inconclusive (no result: hERG WT inh, KCNH2 3.1 block)
Cc1ccc(S(=O)(=O)N(C)C[C@@H]2OCc3cnnn3CCCC(=O)N([C@@H](C)CO)C[C@H]2C)cc1	none
O=c1c(O)c(-c2cc(O)c(O)c(O)c2)oc2cc(O)cc(O)c12	EPAC2 antagonist 8.91µM, EPAC1 antagonist 15.8µM
O=P(c1ccccc1)(c1ccccc1)N(c1ccccc1)c1ccccc1	KCNH2 3.1 block -70.0
c1ccc2c3c([nH]c2c1)C(C1CCCCC1)N(Cc1ncc[nH]1)CC3 (stereo not given)	none (no result: KCNH2 3.1 block)
CCc1cccc(CC)c1N1C(=O)COCC1=O	none
Fc1ccccc1C1c2[nH]c3ccccc3c2CCN1Cc1cccn1-c1ncccn1 (stereo not given)	KCNH2 3.1 block -71
Nc1ccc(C(=O)OCC(=O)N2c3ccccc3Sc3ccccc32)cc1[N+](=O)[O-]	none
COc1ccc(CN2CCC(n3nccc3NC(=O)c3cccc(F)c3)CC2)cc1O	hERG WT inh -109, KCNH2 3.1 block -110
Cc1ccc(S(=O)(=O)C[C@@H]2OC[C@H](C(C)C)N2S(=O)(=O)c2ccc(C)cc2)cc1	none (no result: hERG WT inh, KCNH2 3.1 block)
COc1cc(Br)cc(CN2CCN(C/C=C/c3ccccc3)CC2)c1O	KCNH2 3.1 block -71
COc1ccc(C(=O)NCCc2cc3ccc(C)c(C)c3[nH]c2=O)cc1OC	KCNH2 3.1 block -111
CC1(C)NC(=O)N(CC(O)CNC23CC4CC(CC(C4)C2)C3)C1=O (stereo not given)	hERG WT inh -99.9
CC(C)(C)c1ccc(C(=O)NNc2cc(N3CCCCC3)nc(N3CCCCC3)n2)cc1	none
CCN(CC)c1ccc(S(=O)(=O)N2CCOCC2)cc1NC(=O)CSc1ccccc1	none
COc1ccccc1OCC(=O)Nc1cccc(S(=O)(=O)NC2=NCCCCC2)c1	EPAC1 ag inconclusive
CN(C)c1ccc(/C=C(/C(=O)c2ccc(Cl)cc2Cl)n2cncn2)cc1	EPAC2 ag 45µM, EPAC1 ag 100µM
Cc1ccc(NC(=O)CSc2ccc(C(N)=O)cc2[N+](=O)[O-])cc1C	KCNH2 3.1 block -78
Cc1nnc2n(c1=O)C(CS(=O)(=O)c1ccc3ccccc3c1)CS2 (stereo not given)	none
Cc1cccc(OCC(=O)Nc2ccc3c(c2)nc(CN2CCCCC2)n3C)c1	none
Cn1cnc(S(=O)(=O)N2CCCCC2c2cc(C(=O)Nc3ccc(F)c(Cl)c3)no2)c1 (stereo not given)	none (no result: hERG WT inh, KCNH2 3.1 block)
CCOc1ccccc1N(CC(=O)Nc1cccnc1)S(C)(=O)=O	KCNH2 3.1 block -86
CC(=O)Oc1ccc2ccc3ccc(C(C)=O)cc3c2c1	none
CCC(=O)N(CCc1ccccc1)Cc1cc2cc3c(cc2[nH]c1=O)OCO3	none
CCOc1ccc(NC(=O)CN2C(=O)CSC2=O)cc1	KCNH2 3.1 block -89.9
OCC1(Cc2ccccc2Cl)CCN(C/C=C/c2ccccc2)CC1	none
O=C(Oc1coc(CSc2ncccn2)cc1=O)c1ccccc1[N+](=O)[O-]	none
CCOC(=O)C1=CCN(S(=O)(=O)c2ccc(C)cc2)C1c1cccc(Cl)c1 (stereo not given)	EPAC2 antagonist inconclusive (no result: hERG WT inh, KCNH2 3.1 block)
CCC(=O)Nc1ccc(NC(=O)CSc2nnnn2-c2ccc3c(c2)OCCO3)cc1	none
O=C(CCN1CCN(C/C=C/c2ccccc2)CC1)Nc1ccc(Cl)cc1	KCNH2 3.1 block -99
COC(=O)Cn1nc(-c2ccc(C)cc2)c2ccccc2c1=O	none
Cn1c2c(c(=O)n(C)c1=O)C(c1ccccc1Cl)C(C#N)=C(N)O2 (stereo not given)	KCNH2 3.1 block -105
COc1ccc2[nH]c3c(c2c1)CCN1C(=O)C(CC(=O)NCCC2=CCCCC2)C[C@H](C(=O)N2CCOCC2)[C@@]31C (stereo not given in full)	none
CCc1nnc(NS(=O)(=O)c2ccc(NC(=S)NC(=O)c3ccc(Br)cc3)cc2)s1	EPAC1 antagonist 56µM
COc1cc(NC(=O)CCN2CCN(C/C=C/c3ccccc3)CC2)cc(OC)c1	none
COc1ccc(C)cc1NC(=O)CCN1CCN(C/C=C/c2ccccc2)CC1	hERG WT inh inconclusive, KCNH2 3.1 block -99
CCOC(=O)c1csc(NC(=O)CSc2nnnn2-c2ccc3c(c2)OCCO3)n1	hERG WT inh -118
CC1CCN(S(=O)(=O)c2ccc3c(c2)c(=O)c(C(=O)N2CCCCC2)cn3C)CC1	none
COc1cc(SC)ccc1C(=O)Nc1ccc(C)cc1	none
CSC(=NC#N)N1CCN(c2ccc([N+](=O)[O-])cc2)CC1	KCNH2 3.1 block -79
Cc1nc(NC(=S)NC(=O)c2ccco2)sc1C(=O)N(C)C	hERG WT inh -123
O=C(N/N=C/c1cc(Cl)ccc1O)C(=O)Nc1ccccc1OC(F)(F)C(F)F	none

Screening results deposited in PubChem by National Center for Advancing Translational Sciences (NCATS).
